Source: PubChem BioAssay (Fisher Drug Discovery Resource Center)
mcGAS inh: mouse cGAS inhibition by luminescence | Q8C6L5 | recombinant cGAS, Kinase-Glo ATP depletion luminescence | inhibition, % at 12.5 µM | 160,000 tested, 0.15% active;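 further: 0% = negative control wells and 100% = reference inhibitor with no enzyme activity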
hcGAS inh: blocks human cGAS activity | Q8N884 | recombinant h-cGAS, ATP depletion, Kinase-Glo luminescence | inhibition, % at 12.5 µM | 290,000 tested, 0.081% active | AID 1259398;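 further: 0% = vehicle reaction and 100% = reaction without DNA for no activity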
Target sequence (Q8N884 whole entry, looked up): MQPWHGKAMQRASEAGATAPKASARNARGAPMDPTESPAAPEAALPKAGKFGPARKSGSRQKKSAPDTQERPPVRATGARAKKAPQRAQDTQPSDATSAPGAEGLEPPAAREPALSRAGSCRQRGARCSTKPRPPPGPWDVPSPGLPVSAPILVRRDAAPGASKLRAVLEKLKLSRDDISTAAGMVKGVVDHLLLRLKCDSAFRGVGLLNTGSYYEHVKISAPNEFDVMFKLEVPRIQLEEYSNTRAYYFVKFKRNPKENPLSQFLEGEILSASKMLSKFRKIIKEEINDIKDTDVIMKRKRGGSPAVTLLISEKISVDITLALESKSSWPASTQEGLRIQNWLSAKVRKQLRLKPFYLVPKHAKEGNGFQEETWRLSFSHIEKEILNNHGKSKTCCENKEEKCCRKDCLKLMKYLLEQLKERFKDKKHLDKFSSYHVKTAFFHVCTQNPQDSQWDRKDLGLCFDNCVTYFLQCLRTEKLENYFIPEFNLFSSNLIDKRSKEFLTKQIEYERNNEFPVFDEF
NPYLR7 agonist: activates Aedes aegypti NPYLR7 receptor | 270,000 tested, 0.15% active | HEK293T NPYLR7/Galpha15, GCaMP6s calcium fluorescence | activation, % at 10 µM; in the data active means activation above about 40%;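 further: 0% = vehicle and 100% = reference agonist at the receptor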
* hit, by the source's call; nt = no result shown; ! = repeats disagree. An excerpt weighted towards active compounds, which were near 0.24% of everything screened. Unless noted, no stated cut-off is given here; in the data, active means inhibition above about 40%; inactive means the rest.

SMILES	mcGAS inh	hcGAS inh	NPYLR7 agonist
c1ccc([C@@H]2CN(c3cnc4ccccc4n3)[C@@H]3C4CCN(CC4)[C@@H]32)cc1	nt	-1	9
CC[C@@]1(O)C[C@H](O[C@H]2C[C@H](N(C)C)[C@H](O)[C@H](C)O2)c2c(cc3c(c2O)C(=O)c2c(O)cccc2C3=O)[C@H]1C(=O)OC	nt	72*	34
O=C(O)c1ccccc1-c1c2cc(Br)c(=O)cc-2oc2[c]([Hg])c(O)c(Br)cc12	nt	34	60*
CCNC(=O)[C@H]1O[C@@H](n2cnc3c(N)ncnc32)C(O)[C@H]1O (stereo partly drawn)	-3	-1	191*
O=[N+]([O-])c1cc(C(F)(F)F)cc2c1no[n+]2[O-]	nt	0	10
Cc1cc(C)cc(N2C(=O)NC(=O)/C(=C\c3ccco3)C2=O)c1	7	5	-8
CNC(=O)Oc1c(Br)cc2sc(=O)oc2c1Br	98*	-4	5
O=c1c2c3c(sc2nc(SCCS(=O)(=O)F)n1-c1ccccc1)CCCC3	-5	-4	-4
c1cnc2c(c1)CN(Cc1cc3n(n1)CCNC3)CC2	nt	1	14
CCC(NC)c1nc2ccccc2c(=O)n1-c1ccc(F)cc1 (stereo not drawn)	nt	-7	2
N#CC(C#N)=Cc1ccc(O)cc1	nt	-7	4
CC(=O)N1CN2CN(C(C)=O)CC([N+](=O)[O-])(C2)C1	-8	-6	-5
O=C1NCCN2CCN(Cc3ccc4cc(Cl)ccc4n3)CC12 (stereo not drawn)	nt	-5	0
C#C[C@H]1CN2CC[C@H]1C[C@@H]2CNC(=S)Nc1cccc(SC)c1	3	6	-14
O=[N+]([O-])c1ccc(O)c([N+](=O)[O-])c1	nt	72*	-28
CC(N)C(=O)c1cccs1 (stereo not drawn)	0	3	11
O=[N+]([O-])c1ccc(Cl)c2nonc12	-5	-14	139*
O=c1[nH]c(CN2CCC3CCCCC3C2)nc2ccsc12 (stereo not drawn)	-5	-2	2
O=C(Cc1cccc(O)c1)N1C[C@@H](c2ccccc2)[C@@H]2[C@H]1C1CCN2CC1	nt	-10	nt
Cc1cc(OCC(=O)N2CCN(CCN3CCNC3=O)CC2)ccc1C(C)C	nt	3	1
